± gives the standard deviation of the averaged measurements. Over roughly 33,000 sequences, “E-score (rank enrichment, -0.5 to 0.5)” has its median near -0.0028; the highest 2% begin near 0.23. The sample holds the highest values, similar sequences and a random draw of the others, so the mix is not that of the screen.
tested on: 2Sb-muMax20 (muMax20 with two 1,3-bis(methyl)benzene Cys staples, A13C/A17C and Q88C/A92C, C-terminal Lys); test: PBM 8-mer E-score (E-score (rank enrichment, -0.5 to 0.5)); higher = stronger preferential binding
Protocol: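 Protein binding microarray (universal PBM chip covering all 10-mers in fixed probe flanks) with chemically synthesized human Max(13-93) bHLH-LZ analogs (not full-length Max) bearing noncanonical residues (hArg, Tha, Aib, Nle at 65) and aromatic Cys staples. Read-out per 8-mer (and its reverse complement): E-score (rank-based enrichment, -0.5 to 0.5) and Z-score of median probe intensity.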

Sequence | PBM 8-mer E-score
CTAATCAA | 0.277 ± 0.014
GCCGGCCC | -0.162 ± 0.0086
ATGGAAGG | -0.00186 ± 0.021
CACACTAG | 0.0294 ± 0.013
AGGGGCTC | 0.0348 ± 0.035
AGGGGTTG | 0.266 ± 0.068
CAAGATAA | 0.253 ± 0.025
AAGTATAT | 0.136 ± 0.0036
CGTCCGAA | -0.121 ± 0.017
GTGGGGGA | 0.0894 ± 0.033
ACGGATCT | -0.242 ± 0.042
GCATCTGA | -0.135 ± 0.0046
AGGGAAAC | 0.00477 ± 0.00053
AGGGGTAG | 0.309 ± 0.059
CCTCCCCC | -0.17 ± 0.14
ATCCCCAT | 0.118 ± 0.011
GTTAATGA | 0.148 ± 0.06
CAAGTGTA | 0.231 ± 0.042
ACCCCATA | 0.147 ± 0.013
CTATCTTC | 0.0336 ± 0.054
ACAGGAGC | -0.00133 ± 0.025
AGATAACG | 0.259 ± 0.041

Sequence | PBM 8-mer E-score
AGATTGCA | -0.04038 ± 0.00028
ATGCATTG | 0.133 ± 0.0027
CTCCCGGC | -0.268 ± 0.0042
AAGACCGT | -0.244 ± 0.028
AATAATCA | 0.0347 ± 0.023
ACATATGC | 0.0308 ± 0.041
ATCTACTC | -0.0796 ± 0.04
AAACCTAT | -0.107 ± 0.033
CACCCATA | 0.21 ± 0.0057
TGGGGTAA | 0.266 ± 0.033
ATTAAGTG | 0.122 ± 0.011
CACATTTC | 0.141 ± 0.013
CCAAGAAC | 0.098 ± 0.03
CTGCAATA | 0.0131 ± 0.065
CTGAGTCA | -0.163 ± 0.1
CAGAGGCG | -0.0537 ± 0.004
ACCTCCGG | -0.194 ± 0.037
ACCTATAT | 0.233 ± 0.0084
ACTGTTCT | 0.114 ± 0.014
ACCCAAGA | 0.0956 ± 0.071
AGCGTGGC | -0.119 ± 0.04
AGTAGGGA | 0.0636 ± 0.013

Sequence | PBM 8-mer E-score
GGGCATCA | 0.0183 ± 0.046
AATATACT | 0.0704 ± 0.03
ACCTAGTG | 0.109 ± 0.023
ACTGGCAC | -0.112 ± 0.0073
TTACAAAA | 0.181 ± 0.03
CTTACTAC | 0.202 ± 0.032
CATAACTA | 0.0553 ± 0.058
ACACCGGG | -0.119 ± 0.096
AAGACCCA | 0.042 ± 0.021
AAGAGGCC | -0.129 ± 0.067
AATTGTAC | 0.2375 ± 0.0016
ATTGTTGC | 0.00699 ± 0.061
ACGTAGAA | -0.00421 ± 0.0043
CAGTTCAG | 0.0182 ± 0.11
CACCCCAA | 0.292 ± 0.059
CACGTCCC | -0.161 ± 0.028
TAAACTAA | 0.233 ± 0.028
GGATGCCA | -0.0771 ± 0.0063
ATAGGTAA | 0.0236 ± 0.0059
AAATAACA | 0.0873 ± 0.044
CCCACTAA | 0.177 ± 0.014
CCAGGGGG | -0.31 ± 0.076

Sequence | PBM 8-mer E-score
CAACCTTG | -0.0156 ± 0.0055
CAAATACA | 0.23 ± 0.0088
ACAAAATC | 0.0704 ± 0.00074
AGGGGCTG | 0.252 ± 0.036
CTCAGGTA | -0.158 ± 0.024
ACACCGTA | 0.0971 ± 0.049
AACTTGGA | 0.0353 ± 0.027
CTTAACTC | 0.0502 ± 0.01
ACTCACAA | 0.124 ± 0.028
GTAAAGTA | 0.262 ± 0.032
CAATCACG | 0.231 ± 0.021
ACAGAAAG | 0.278 ± 0.04
CACAGTAG | -0.0155 ± 0.0072
ATATTTAA | 0.256 ± 0.024
ACACGTGC | 0.409 ± 0.0079
ACCCCAAA | 0.2008 ± 0.0017
AACAGTTC | 0.0164 ± 0.036
GGACCAGA | -0.2186 ± 0.0017
TAATGCGA | 0.018 ± 0.0008
GTGTTTGA | 0.1 ± 0.029
